Screens deposited in PubChem by several laboratories.
Measles CPE = protection of cells from measles virus; Measles virus-infected cells, CPE protection, absorbance; AID 841; protection (pct of control), % at 4 µM; actives 1.5% (n = 140,000); in the data active means protection mostly above about 24%, no sharp cut-off; inactive means mostly below about 26%
HSV replic up = HSV replication enhancement; HSV replication augmentation in cells, fold increase; actives 0.005% (n = 220,000); maximum fold increase; in the data active means maximum fold increase above about 1.5; inconclusive means no clear call, values can overlap the other calls; tested in PC3 cells
ROMK mod = modulates human ROMK potassium channel activity; B-score at 10 µM; actives 2% (n = 130,000); P48048; Tet-inducible ROMK, thallium flux fluorescence; actives lie on both sides;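 active means signal ratio slope over the read window, or its plate-corrected B-score, at least 3 SD from the plate mean, either direction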;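 further: B-score of the F/F0 ratio slope over 7 to 12 s after thallium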
Arbovirus inh = arbovirus infection inhibition; arbovirus infection cell-based antiviral screen; inhibition, % at 10 µM; actives 0.37% (n = 200,000); AID 1251; in the data active means inhibition above about 30%
KCC2 mod = modulates chloride dependent transport by human KCC2 | Q9H2X9 | KCC2 cells, thallium flux FluoZin-2 fluorescence | B-score of Tl+ flux slope (higher = more flux/activation; lower = inhibition) at 10 µM | actives 2.2% (n = 190,000) | AID 1456;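 active means thallium flux slope and its plate-corrected score both differing from the plate sample mean at a set confidence after two filtering rounds, in either direction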;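 further: slope of fluorescence scaled to starting intensity during 10 to 20 s after thallium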
Numbers stand for hits; n = inactive; u = inconclusive; x = not tested or not shown; ! = not confirmed by another sample. Rows were chosen to be rich in hits. Some 4% of all compounds tested hit in one or more screens of this group.

SMILES	Measles CPE	HSV replic up	ROMK mod	Arbovirus inh	KCC2 mod
N#CC(c1cccc(Cl)c1)c1ccc2c(C(F)(F)F)cc(C(F)(F)F)nc2n1 (centres undefined)	n	n	3.2	n	29
Cc1nc2ccccc2c(=O)n1/N=C/c1ccccc1	n	n	x	n	n
CCCn1c(SCC(=O)Nc2cc(S(=O)(=O)N3CCOCC3)ccc2OC)n[nH]c1=O	50	n	n	n	n
Cc1cc(C)cc(N2C(=O)CN(Cc3sccc3C)C2=S)c1	45.6	n	n	n	n
CN1C2C=C3C(C#N)=C(N)C(C#N)(C#N)[C@@H](c4cccs4)C3C1CC2 (some centres undefined)	n	n	n	n	n
COC(=O)c1ccccc1NC(=O)C1CCN(C(=O)c2cc(OC)c(OC)c(OC)c2)CC1	n	n	x	124.0	n
Cc1nn(-c2ccccc2)c(Cl)c1/C=N/NC(=O)OC(C)(C)C	n	n	x	n	n
CC(C)NC(=S)NCc1cccnc1	51	n	x	n	n
CC1(C)CC[C@@]23CC[C@]4(C)[C@@](OC2=O)(C3C1)[C@H]1O[C@H]1C1[C@@]2(C)CC[C@H](O)C(C)(C)C2CC[C@]14C (some centres undefined)	x	n	x	x	x
CCOc1ccc(CSC(=N)N)cc1Cl	x	n	x	x	n
COc1c(Cl)cc(Br)c(OC)c1C(=O)NC(=O)Nc1nc(C)cc(C)n1	x	n	x	x	n
O=C(Nc1nc(-c2ccco2)cs1)c1ccccc1	n	n	x	62	n
C=CCOc1ccc(Br)cc1/C=C1/SC(=Nc2ccc(C(=O)O)cc2)NC1=O	x	n	n	32	n
O=C(CSc1ncnc2scc(-c3ccccc3)c12)Nc1ccc(C(=O)O)cc1	x	n	x	x	n
CCC(=O)NC(=S)N1CCN(c2ccc([N+](=O)[O-])cc2Cl)CC1	29	n	x	n	n
CCN(CC)S(=O)(=O)c1ccc(N2CCCCC2)c(C(=O)Nc2ccccc2N2CCOCC2)c1	n	n	-3.6	n	n
CN(C)c1cccc2c(/C=N/O)ccc(N(C)C)c12	x	n	n	n	n
O=C(CCl)Nc1cccc(S(=O)(=O)NC2=NCCC2)c1	x	n	x	x	n
O=C(NCCc1ccccc1)N1c2ccccc2Sc2ccccc21	n	n	1.81	n	n
Oc1ccccc1CN1CCCN(Cc2ccccc2O)C1	n	n	x	70	n
CCOc1ccccc1N1CC(C(=O)Nc2ccc3c(c2)OCCO3)CC1=O (centres undefined)	x	n	n	n	n
CN(C(=O)CSc1nc(N)c2c3c(sc2n1)CSC(C)(C)C3)c1ccccc1	n	x	x	n	n
C=CCc1cc(OC)ccc1OCCOCCC(C(=O)OCC)C(=O)OCC	21	n	n	n	n
NC(=S)Cc1nc2n(n1)Cc1ccccc1-2	50	n	n	n	n
COc1cc(CNCc2c[nH]c3ccccc23)cc(OC)c1	x	n	n	n	n
SMILES	Measles CPE	HSV replic up	ROMK mod	Arbovirus inh	KCC2 mod
Cc1ccc(S(=O)(=O)/N=C2/NC(=O)/C(=C/c3ccc(Br)o3)S2)cc1	25	n	n	n	n
O=c1c2ccccc2ncn1-c1ccc(Cl)cc1Cl	x	n	x	x	n
O=C(NC1CCCCC1)C(c1ccccc1)N(Cc1ccc2c(c1)OCO2)C(=O)c1cnsn1 (centres undefined)	n	n	-2.4	n	n
CC(C)c1ccc(C(=O)N(c2ccccn2)C(C)c2ccco2)cc1 (centres undefined)	n	n	x	n	n
C=CCNC(=S)NCC=C	x	n	x	x	n
CCOc1ccc(/C=C2/SC(=O)NC2=S)cc1	n	n	4.36	n	68.5
O=C(O)/C=C/C(=O)Nc1cc(F)ccc1F	x	n	x	x	n
Cc1cc(-n2nnc3ccccc32)nc2ccccc12	31	n	x	n	x
Cc1ccc(/C=C/C(=O)N2CCN(S(=O)(=O)/C=C/c3ccccc3)CC2)o1	x	n	x	x	n
C[C@@H]1CC[C@@]2(O[C@@H](CCO)C[C@H](O)[C@H]2O)O1	x	n	x	x	x
O=C(Cn1ncc(Cl)c(Cl)c1=O)c1ccc(Cl)cc1	n	x	x	n	n
Cn1nc(C(=O)NCc2ccco2)c2ccccc2c1=O	23.8	n	n	n	x
COc1ccc(S(=O)(=O)Nc2cc(Sc3ncn[nH]3)c(O)c3ccccc23)cc1	n	x	-6.27	n	n
